# In ChEMBL document CHEMBL1961873, “Compounds: GSK PKIS; Assays: Nanosyn kinase panel” (2012):
# Tests used:
# [1] = molecular target: T1, Inhibitor of nuclear factor kappa-B kinase subunit epsilon (Homo sapiens) (UniProt Q14164); details: at 1 µM;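 further: reported values are averaged percent inhibition figures against human IKKε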
# T1 sequence (whole entry): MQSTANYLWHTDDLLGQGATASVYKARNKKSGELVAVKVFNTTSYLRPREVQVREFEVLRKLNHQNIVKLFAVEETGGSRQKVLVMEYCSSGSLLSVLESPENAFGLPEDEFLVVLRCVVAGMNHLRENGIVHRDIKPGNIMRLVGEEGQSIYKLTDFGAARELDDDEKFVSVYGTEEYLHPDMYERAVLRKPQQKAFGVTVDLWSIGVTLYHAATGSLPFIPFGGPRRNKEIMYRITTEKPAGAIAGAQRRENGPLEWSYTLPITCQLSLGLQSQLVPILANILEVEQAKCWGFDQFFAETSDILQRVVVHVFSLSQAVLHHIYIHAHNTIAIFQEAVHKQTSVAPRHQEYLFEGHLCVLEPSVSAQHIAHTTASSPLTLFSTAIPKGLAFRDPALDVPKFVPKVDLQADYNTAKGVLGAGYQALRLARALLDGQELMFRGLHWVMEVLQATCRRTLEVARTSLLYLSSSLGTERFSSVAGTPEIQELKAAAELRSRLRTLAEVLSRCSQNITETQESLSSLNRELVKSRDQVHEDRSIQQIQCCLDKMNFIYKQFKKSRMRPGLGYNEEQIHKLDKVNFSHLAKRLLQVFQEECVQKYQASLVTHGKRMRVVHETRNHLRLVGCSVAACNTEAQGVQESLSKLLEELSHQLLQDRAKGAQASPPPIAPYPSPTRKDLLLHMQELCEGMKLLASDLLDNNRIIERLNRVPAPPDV
# [2] = molecular target: T2, Serine/threonine-protein kinase Nek1 (Homo sapiens) (UniProt Q96PY6); details: at 0.1 µM
# T2 sequence (whole entry): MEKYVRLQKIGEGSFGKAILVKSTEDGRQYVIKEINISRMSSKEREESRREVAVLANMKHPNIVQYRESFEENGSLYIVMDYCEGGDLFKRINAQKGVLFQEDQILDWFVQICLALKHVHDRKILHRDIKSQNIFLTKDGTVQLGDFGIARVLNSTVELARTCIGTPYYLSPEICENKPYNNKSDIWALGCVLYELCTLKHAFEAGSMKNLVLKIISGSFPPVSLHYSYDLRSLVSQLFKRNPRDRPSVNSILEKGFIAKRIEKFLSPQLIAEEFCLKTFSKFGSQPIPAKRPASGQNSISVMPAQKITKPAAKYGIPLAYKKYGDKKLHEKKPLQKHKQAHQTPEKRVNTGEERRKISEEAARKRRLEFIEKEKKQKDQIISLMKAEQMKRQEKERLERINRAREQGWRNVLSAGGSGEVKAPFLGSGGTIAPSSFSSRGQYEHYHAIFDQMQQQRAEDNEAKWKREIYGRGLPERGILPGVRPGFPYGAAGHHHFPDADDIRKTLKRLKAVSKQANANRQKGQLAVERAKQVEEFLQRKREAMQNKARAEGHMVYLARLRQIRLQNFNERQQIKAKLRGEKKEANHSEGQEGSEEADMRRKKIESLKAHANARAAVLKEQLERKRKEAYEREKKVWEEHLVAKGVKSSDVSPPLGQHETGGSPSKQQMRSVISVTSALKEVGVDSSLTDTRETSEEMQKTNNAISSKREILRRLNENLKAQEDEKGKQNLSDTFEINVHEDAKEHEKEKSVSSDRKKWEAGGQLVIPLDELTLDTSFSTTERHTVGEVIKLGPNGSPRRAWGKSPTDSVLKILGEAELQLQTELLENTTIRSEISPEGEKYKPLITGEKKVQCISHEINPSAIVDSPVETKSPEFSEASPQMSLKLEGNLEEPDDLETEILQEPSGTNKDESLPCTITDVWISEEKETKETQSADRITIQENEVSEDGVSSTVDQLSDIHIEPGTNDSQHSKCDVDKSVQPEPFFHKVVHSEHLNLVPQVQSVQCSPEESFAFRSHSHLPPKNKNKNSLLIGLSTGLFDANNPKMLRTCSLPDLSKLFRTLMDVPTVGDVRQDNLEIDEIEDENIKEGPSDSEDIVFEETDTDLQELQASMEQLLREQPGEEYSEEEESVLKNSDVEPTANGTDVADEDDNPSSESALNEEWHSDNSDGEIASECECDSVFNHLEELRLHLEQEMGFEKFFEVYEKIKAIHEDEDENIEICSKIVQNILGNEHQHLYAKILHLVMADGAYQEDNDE
# [3] = molecular target: T2, Serine/threonine-protein kinase Nek1 (Homo sapiens); details: at 1 µM
# [4] = molecular target: T3, Serine/threonine-protein kinase Nek2 (Homo sapiens) (UniProt P51955); details: at 0.1 µM
# T3 sequence (whole entry): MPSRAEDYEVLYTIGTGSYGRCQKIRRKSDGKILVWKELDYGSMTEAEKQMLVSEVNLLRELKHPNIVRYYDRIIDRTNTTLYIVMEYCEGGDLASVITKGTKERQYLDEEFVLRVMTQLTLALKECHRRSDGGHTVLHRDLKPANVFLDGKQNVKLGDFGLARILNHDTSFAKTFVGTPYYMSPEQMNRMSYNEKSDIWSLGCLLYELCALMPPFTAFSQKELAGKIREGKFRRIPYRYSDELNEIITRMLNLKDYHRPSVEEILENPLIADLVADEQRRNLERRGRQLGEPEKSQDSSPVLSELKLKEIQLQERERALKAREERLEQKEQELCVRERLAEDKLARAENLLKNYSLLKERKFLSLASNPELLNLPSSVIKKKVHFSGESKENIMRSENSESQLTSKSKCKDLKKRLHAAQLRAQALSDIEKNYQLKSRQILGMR
# [5] = molecular target: T3, Serine/threonine-protein kinase Nek2 (Homo sapiens); details: at 1 µM
# [6] = molecular target: Serine/threonine-protein kinase Nek6 (Homo sapiens) (UniProt Q9HC98); details: at 0.1 µM
# Sequence of Serine/threonine-protein kinase Nek6 (Homo sapiens) (Q9HC98 whole entry): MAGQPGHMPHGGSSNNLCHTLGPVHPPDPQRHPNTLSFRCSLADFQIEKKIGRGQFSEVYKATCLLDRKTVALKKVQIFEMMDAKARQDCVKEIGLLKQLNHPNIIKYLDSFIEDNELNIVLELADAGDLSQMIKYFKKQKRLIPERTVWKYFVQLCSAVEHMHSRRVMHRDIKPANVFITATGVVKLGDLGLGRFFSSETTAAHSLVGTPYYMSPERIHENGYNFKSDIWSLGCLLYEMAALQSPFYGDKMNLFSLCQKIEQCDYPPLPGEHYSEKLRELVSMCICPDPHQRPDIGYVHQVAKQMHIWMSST
# [7] = molecular target: Serine/threonine-protein kinase Nek6 (Homo sapiens) (UniProt Q9HC98); details: at 1 µM
# [8] = molecular target: Serine/threonine-protein kinase Nek7 (Homo sapiens) (UniProt Q8TDX7); details: at 0.1 µM
# Sequence of Serine/threonine-protein kinase Nek7 (Homo sapiens) (Q8TDX7 whole entry, looked up): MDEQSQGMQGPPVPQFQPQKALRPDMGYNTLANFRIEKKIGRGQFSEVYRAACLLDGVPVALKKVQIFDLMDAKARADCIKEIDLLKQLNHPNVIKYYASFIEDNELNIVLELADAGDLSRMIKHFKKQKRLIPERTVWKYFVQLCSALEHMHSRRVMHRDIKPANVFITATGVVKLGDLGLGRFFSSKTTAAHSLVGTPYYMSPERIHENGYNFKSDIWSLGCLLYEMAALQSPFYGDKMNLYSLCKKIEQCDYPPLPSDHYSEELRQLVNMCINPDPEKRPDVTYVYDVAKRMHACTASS
# [9] = molecular target: Serine/threonine-protein kinase Nek7 (Homo sapiens) (UniProt Q8TDX7); details: at 1 µM
# [10] = molecular target: T4, Serine/threonine-protein kinase Nek9 (Homo sapiens) (UniProt Q8TD19); details: at 0.1 µM;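 further: reported value is the mean percent inhibition of NEK9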
# T4 sequence (whole entry): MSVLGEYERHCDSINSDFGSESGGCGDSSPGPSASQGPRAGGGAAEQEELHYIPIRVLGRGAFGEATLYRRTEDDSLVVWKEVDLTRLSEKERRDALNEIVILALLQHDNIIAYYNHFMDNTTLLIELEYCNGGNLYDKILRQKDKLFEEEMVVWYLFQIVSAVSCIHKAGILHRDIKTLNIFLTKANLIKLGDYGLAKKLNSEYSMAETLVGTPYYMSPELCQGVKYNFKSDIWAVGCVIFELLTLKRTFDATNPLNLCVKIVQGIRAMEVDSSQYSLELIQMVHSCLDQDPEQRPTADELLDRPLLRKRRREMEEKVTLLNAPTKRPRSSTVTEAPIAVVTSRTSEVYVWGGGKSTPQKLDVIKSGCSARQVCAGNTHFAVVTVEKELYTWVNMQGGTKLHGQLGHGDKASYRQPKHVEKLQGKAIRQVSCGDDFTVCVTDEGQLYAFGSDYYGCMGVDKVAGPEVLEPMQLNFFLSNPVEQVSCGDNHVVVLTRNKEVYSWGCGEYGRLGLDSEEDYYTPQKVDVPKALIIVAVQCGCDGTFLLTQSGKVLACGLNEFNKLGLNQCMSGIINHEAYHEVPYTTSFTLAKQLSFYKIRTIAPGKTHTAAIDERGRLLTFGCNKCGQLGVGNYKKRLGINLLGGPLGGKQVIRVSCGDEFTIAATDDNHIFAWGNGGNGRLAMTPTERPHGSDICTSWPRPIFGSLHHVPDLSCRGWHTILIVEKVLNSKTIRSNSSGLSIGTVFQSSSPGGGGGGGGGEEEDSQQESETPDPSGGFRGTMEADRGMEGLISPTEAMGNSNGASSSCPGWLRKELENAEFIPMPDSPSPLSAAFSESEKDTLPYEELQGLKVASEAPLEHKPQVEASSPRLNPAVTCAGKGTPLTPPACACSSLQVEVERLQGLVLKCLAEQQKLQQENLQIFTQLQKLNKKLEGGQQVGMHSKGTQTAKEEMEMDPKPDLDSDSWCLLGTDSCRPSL
smiles,measurement,setting,value
COc1cc2ncn(-c3cc(OCc4ccccc4C(F)(F)F)c(C(N)=O)s3)c2cc1OC,inhibition,[1],5.84%
same,inhibition,[2],3.95%
same,inhibition,[3],19.1%
same,inhibition,[4],6.41%
same,inhibition,[5],17.1%
same,inhibition,[6],0.15%
same,inhibition,[7],2.1%
same,inhibition,[8],3.29%
same,inhibition,[9],5.2%
same,inhibition,[10],16.7%
